Experimental data reported in the supplement of paper PMC12282887.
± gives the standard deviation of the averaged measurements.

Legend:
Assay in all cases: promoter activity interaction Z-score (Lux/OD deviation from empty-vector control); higher = stronger promoter induction by the compound
[1] = test system: E. coli BW25113 acrABp lux reporter
Procedure, shortened: (§1)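 In 384-well plates, 40 µl LB Lennox cultures of E. coli BW25113 with low-copy luxCDABE promoter reporters grew at 37°C. Optical density at 600 nm and light output were recorded every 30 min for 12 h, with windows of 0–8 h for wild type and 1–9 h for deletion strains, and wells under 10% of the median growth value were left out. Each value is a Z-transformed residual of growth-normalised luminescence fitted against a control.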

[2] = test system: E. coli BW25113 micFp lux reporter
Procedure, shortened: as §1

[3] = test system: E. coli BW25113 ompFp lux reporter
Procedure, shortened: as §1

[4] = test system: E. coli BW25113 robp lux reporter
Procedure, shortened: as §1

[5] = test system: E. coli BW25113 soxSp lux reporter
Procedure, shortened: as §1

[6] = test system: E. coli BW25113 tolCp lux reporter
Procedure, shortened: as §1

[7] = 0.5 µg/ml, genetic background: wild type
[8] = 0.5 µg/ml, genetic background: ΔmarA
[9] = 0.5 µg/ml, genetic background: Δrob
[10] = 0.5 µg/ml, genetic background: ΔsoxS
[11] = 1 µg/ml, genetic background: wild type
[12] = 1 µg/ml, genetic background: ΔmarA
[13] = 1 µg/ml, genetic background: Δrob
[14] = 1 µg/ml, genetic background: ΔsoxS
[15] = 2 µg/ml, genetic background: wild type
[16] = 2 µg/ml, genetic background: ΔmarA
[17] = 2 µg/ml, genetic background: Δrob
[18] = 2 µg/ml, genetic background: ΔsoxS

## C/C(=C\C(=O)OCCCCCCCCC(=O)O)C[C@@H]1OC[C@H](C[C@@H]2O[C@H]2[C@@H](C)[C@H](C)O)[C@@H](O)[C@H]1O [Pseudomonic acid]
[1]; [7]
  promoter activity interaction Z-score: -0.272 ± 0.0069
[1]; [8]
  promoter activity interaction Z-score: 0.456 ± 0.14
[1]; [9]
  promoter activity interaction Z-score: -0.0699 ± 0.0047
[1]; [10]
  promoter activity interaction Z-score: -0.0985 ± 0.042
[1]; [11]
  promoter activity interaction Z-score: -0.204 ± 0.26
[1]; [12]
  promoter activity interaction Z-score: 0.378 ± 0.38
[1]; [13]
  promoter activity interaction Z-score: -0.109 ± 0.35
[1]; [14]
  promoter activity interaction Z-score: 0.483 ± 0.38
[1]; [15]
  promoter activity interaction Z-score: -0.0697 ± 0.066
[1]; [16]
  promoter activity interaction Z-score: -0.0876 ± 0.43
[1]; [17]
  promoter activity interaction Z-score: 0.431 ± 0.61
[1]; [18]
  promoter activity interaction Z-score: -0.262 ± 0.13
[2]; [7]
  promoter activity interaction Z-score: -0.108 ± 0.12
[2]; [8]
  promoter activity interaction Z-score: 0.0535 ± 0.005
[2]; [9]
  promoter activity interaction Z-score: -0.0538 ± 0.014
[2]; [10]
  promoter activity interaction Z-score: 0.11 ± 0.00091
[2]; [11]
  promoter activity interaction Z-score: -0.064 ± 0.06
[2]; [12]
  promoter activity interaction Z-score: -0.0233 ± 0.076
[2]; [13]
  promoter activity interaction Z-score: -0.144 ± 0.018
[2]; [14]
  promoter activity interaction Z-score: 0.271 ± 0.095
[2]; [15]
  promoter activity interaction Z-score: -0.0515 ± 0.13
[2]; [16]
  promoter activity interaction Z-score: -0.351 ± 0.054
[2]; [17]
  promoter activity interaction Z-score: -0.275 ± 0.0059
[2]; [18]
  promoter activity interaction Z-score: -0.431 ± 0.085
[3]; [7]
  promoter activity interaction Z-score: 0.435 ± 0.061
[3]; [8]
  promoter activity interaction Z-score: 0.376 ± 0.74
[3]; [9]
  promoter activity interaction Z-score: 0.561 ± 0.78
[3]; [10]
  promoter activity interaction Z-score: 0.388 ± 0.58
[3]; [11]
  promoter activity interaction Z-score: 0.248 ± 0.034
[3]; [12]
  promoter activity interaction Z-score: 0.569 ± 0.62
[3]; [13]
  promoter activity interaction Z-score: -0.0747 ± 0.3
[3]; [14]
  promoter activity interaction Z-score: 0.938 ± 0.33
[3]; [15]
  promoter activity interaction Z-score: 1.46 ± 0.058
[3]; [16]
  promoter activity interaction Z-score: 1.34 ± 1.3
[3]; [17]
  promoter activity interaction Z-score: 1.51 ± 0.36
[3]; [18]
  promoter activity interaction Z-score: 1.34 ± 0.34
[4]; [7]
  promoter activity interaction Z-score: 0.392 ± 0.59
[4]; [8]
  promoter activity interaction Z-score: 0.85 ± 0.05
[4]; [9]
  promoter activity interaction Z-score: 0.39 ± 0.34
[4]; [10]
  promoter activity interaction Z-score: 0.257 ± 0.2
[4]; [11]
  promoter activity interaction Z-score: 0.263 ± 0.2
[4]; [12]
  promoter activity interaction Z-score: 0.154 ± 0.026
[4]; [13]
  promoter activity interaction Z-score: 0.375 ± 0.08
[4]; [14]
  promoter activity interaction Z-score: 0.843 ± 0.45
[4]; [15]
  promoter activity interaction Z-score: -0.842 ± 0.42
[4]; [16]
  promoter activity interaction Z-score: -1.15 ± 0.4
[4]; [17]
  promoter activity interaction Z-score: -1.28 ± 0.23
[4]; [18]
  promoter activity interaction Z-score: -1.41 ± 0.72
[5]; [7]
  promoter activity interaction Z-score: -0.257 ± 0.034
[5]; [8]
  promoter activity interaction Z-score: -0.0627 ± 0.0052
[5]; [9]
  promoter activity interaction Z-score: -0.182 ± 0.0097
[5]; [10]
  promoter activity interaction Z-score: -0.102 ± 0.24
[5]; [11]
  promoter activity interaction Z-score: -0.14 ± 0.14
[5]; [12]
  promoter activity interaction Z-score: -0.143 ± 0.15
[5]; [13]
  promoter activity interaction Z-score: -0.259 ± 0.033
[5]; [14]
  promoter activity interaction Z-score: 0.137 ± 0.11
[5]; [15]
  promoter activity interaction Z-score: 0.249 ± 0.064
[5]; [16]
  promoter activity interaction Z-score: 0.277 ± 0.25
[5]; [17]
  promoter activity interaction Z-score: 0.0902 ± 0.012
[5]; [18]
  promoter activity interaction Z-score: 0.748 ± 0.0089
[6]; [7]
  promoter activity interaction Z-score: -0.126 ± 0.82
[6]; [8]
  promoter activity interaction Z-score: 0.395 ± 0.35
[6]; [9]
  promoter activity interaction Z-score: -0.919 ± 0.45
[6]; [10]
  promoter activity interaction Z-score: -0.306 ± 0.13
[6]; [11]
  promoter activity interaction Z-score: -0.0576 ± 0.9
[6]; [12]
  promoter activity interaction Z-score: 0.349 ± 1.1
[6]; [13]
  promoter activity interaction Z-score: -0.441 ± 0.81
[6]; [14]
  promoter activity interaction Z-score: 0.0561 ± 0.82
[6]; [15]
  promoter activity interaction Z-score: 0.277 ± 0.14
[6]; [16]
  promoter activity interaction Z-score: -0.606 ± 0.55
[6]; [17]
  promoter activity interaction Z-score: 0.432 ± 0.075
[6]; [18]
  promoter activity interaction Z-score: -1.08 ± 0.07
